The nature of assay [1]: qHTS of pediatric cancer cell lines to identify multiple opportunities for drug repurposing: Primary screen for DAOY cells (AID 1347090). Note: nearly all actives have a fitted effect of over 55% in size. The method in brief: (§1)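 Viability measured as metabolically active cells via CellTiter-Glo luminescence following 48 hours of compound exposure, 11-point dilutions in confirmatory testing. 500-1,000 cells/well plated 5 hours before dosing; controls were DMSO and 2.3 µM bortezomib.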
For orientation: qHTS replaces the single test concentration by a dilution series.

The nature of assay [2]: qHTS of pediatric cancer cell lines to identify multiple opportunities for drug repurposing: Primary screen for SJ-GBM2 cells (AID 1347091). The method in brief: as §1
The nature of assay [3]: qHTS of pediatric cancer cell lines to identify multiple opportunities for drug repurposing: Primary screen for A673 cells (AID 1347092). Note: nearly all actives have a fitted effect of over 45% in size. The method in brief: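 Cells are plated, rested 5 h, dosed by pintool, incubated 48 h, then lysed with CellTiter-Glo and read by luminescence. DMSO is the neutral control; bortezomib at 2.3 uM final is the positive control.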
The nature of assay [4]: qHTS of pediatric cancer cell lines to identify multiple opportunities for drug repurposing: Primary screen for SK-N-MC cells (AID 1347093). The method in brief: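 Metabolically active cells were quantified by ATP-dependent luminescence (CellTiter-Glo, 15 min at room temperature) following 48 h treatment. Cells had been plated at 500-1,000 per well and settled for 5 h beforehand.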

A short description of assay [5]: qHTS of pediatric cancer cell lines to identify multiple opportunities for drug repurposing: Primary screen for BT-37 cells (AID 1347094). Put shortly:
(§2)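 Readout: CellTiter-Glo luminescence, 48 h treatment. Controls DMSO (neutral) and bortezomib 2.3 µM final (positive). Potency and efficacy taken from primary-screen concentration-response curves.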

Assay [6] is described as follows: qHTS of pediatric cancer cell lines to identify multiple opportunities for drug repurposing: Primary screen for U-2 OS cells (AID 1347096). Note: nearly all actives have a fitted effect of over 50% in size. The method in brief: (§3)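 Viability after 48 h compound treatment at 37C, 500-1,000 cells/well, read as ATP luminescence with CellTiter-Glo. Primary screens used 11-point (MIPE, 0.78 nM-46 µM) or 8-point (NPC, 0.59 nM-46 µM) final concentrations; follow-up screens used 11-point dilutions.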

Assay [7] is described as follows: qHTS of pediatric cancer cell lines to identify multiple opportunities for drug repurposing: Primary screen for Saos-2 cells (AID 1347097). Note: nearly all actives have a fitted effect of over 40% in size. Put shortly:
as §2

Assay [8] can be described thus: qHTS of pediatric cancer cell lines to identify multiple opportunities for drug repurposing: Primary screen for SK-N-SH cells (AID 1347098). Note: nearly all actives have a fitted effect of over 65% in size. The method in brief:
(§4)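 Cells (500-1,000/well) rested 5 h, then received compounds for 48 h; metabolically active cells were measured by CellTiter-Glo luminescence. Final concentrations spanned up to 46 µM (MIPE, 11-point) or 0.59 nM-46 µM (NPC, 8-point) in primary screens, 11-point in follow-ups.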

A short description of assay [9]: qHTS of pediatric cancer cell lines to identify multiple opportunities for drug repurposing: Primary screen for LAN-5 cells (AID 1347100). The method in brief: as §3
Assay [10] is described as follows: qHTS of pediatric cancer cell lines to identify multiple opportunities for drug repurposing: Primary screen for BT-12 cells (AID 1347101). Note: nearly all actives have a fitted effect of over 25% in size. Put shortly: as §4
Assay [11] is described as follows: qHTS of pediatric cancer cell lines to identify multiple opportunities for drug repurposing: Primary screen for Rh18 cells (AID 1347102). Note: nearly all actives have a fitted effect of over 65% in size. Put shortly: as §3
Assay [12] is described as follows: qHTS of pediatric cancer cell lines to identify multiple opportunities for drug repurposing: Primary screen for OHS-50 cells (AID 1347103). Note: nearly all actives have a fitted effect of over 40% in size. Put shortly: as §4
Assay [13] in a line: qHTS of pediatric cancer cell lines to identify multiple opportunities for drug repurposing: Primary screen for RD cells (AID 1347104). Note: nearly all actives have a fitted effect of over 55% in size. The method in brief:
as §2

The nature of assay [14]: qHTS of pediatric cancer cell lines to identify multiple opportunities for drug repurposing: Primary screen for NB-EBc1 cells (AID 1347095). Put shortly: as §2
Assay [15] in a line: qHTS of pediatric cancer cell lines to identify multiple opportunities for drug repurposing: Primary screen for NB1643 cells (AID 1347099). Note: nearly all actives have a fitted effect of over 50% in size. Put shortly: as §2

Results filed as inconclusive are left out. Active and inactive are the calls of the source. Calls come from the whole dose curve; as a rule, active = well fitted curve in the direction sought with a large enough effect; inconclusive = small, poorly fitted or top-dose-only effect, or another doubt; inactive = no such curve, though single readings can be large; an effect the other way counts as inactive or inconclusive.
Potency is the fitted concentration of half-maximal effect.

Turning to `CCN1CCN(Cc2ccc(-c3cc4c(N[C@H](C)c5ccccc5)ncnc4[nH]3)cc2)CC1`, the Potency was 0.001 µM (active) in assay [1]; 0.332 µM (active) in assay [2]; 0.001 µM (active) in assay [3]; 0.001 µM (active) in assay [4]; 0.153 µM (active) in assay [5]; 18.7 µM (active) in assay [6]. Also, the Potency in assay [7] is 0.209 µM (active); in assay [8] it was 21.5 µM (active); in assay [9] it was 0.0148 µM (active); in assay [10], 0.769 µM (active); in assay [11], 5.9 µM (active); in assay [12] it was 0.153 µM (active). Moreover, the Potency in assay [13] is 0.0074 µM (active).

`c1cc(-c2cnn3cc(-c4ccc(OCCN5CCCCC5)cc4)cnc23)ccn1`: the Potency in [1] was 18.7 µM (active); in assay [2], 16.6 µM (active); in assay [3], 4.69 µM (active); in [4] it was 9.35 µM (active); in [5], 17.2 µM (active); in assay [14] it was 23.5 µM (active). Besides, the Potency in assay [8] was 21.5 µM (active); in assay [15], 3.72 µM (active); in assay [9], 9.35 µM (active); in assay [10] it was 24.3 µM (active); in assay [12], 9.68 µM (active).

For the molecule `Cn1c(=O)n(-c2ccc(C(C)(C)C#N)cc2)c2c3cc(-c4cnc5ccccc5c4)ccc3ncc21`, the Potency is 0.0662 µM (active) in assay [2]; 0.0296 µM (active) in assay [3]; 0.0544 µM (active) in assay [5]; 0.235 µM (active) in assay [7]; 0.209 µM (active) in [11]; 0.109 µM (active) in assay [12]. For the same molecule, the Potency in assay [13] was 0.332 µM (active). The Potency entry in assay [15] was “inactive”.

On to `CCN1CCN(CC(=O)Nc2ccc(-c3cccc4c(=O)cc(N5CCOCC5)oc34)c3sc4ccccc4c23)CC1`, for which the Potency in [2] is 0.743 µM (active); in assay [3] it was 2.35 µM (active); in assay [4], 0.59 µM (active); in assay [5] it was 4.85 µM (active); in assay [14] it was 1.18 µM (active); in [7], 2.96 µM (active). Also, the Potency in [8] is 6.07 µM (active); in assay [9], 0.833 µM (active); in assay [11] it was 1.18 µM (active); in assay [12], 0.172 µM (active); in assay [13], 0.743 µM (active).

As for `NC1(Cc2ccc(Cl)cc2)CCN(c2ncnc3[nH]ccc23)CC1`, the Potency in assay [2] was 5.26 µM (active); in assay [3], 14.8 µM (active); in assay [4], 3.32 µM (active); in assay [14], 11.8 µM (active); in assay [7] it was 5.26 µM (active); in assay [8] it was 27.1 µM (active). For the same molecule, the results for the Potency in assay [15], in assay [12] and in [13] were 20.9 µM (active), 6.11 µM (active) and 11.8 µM (active), respectively.

Consider `CC1(O)CC(c2nc(-c3ccc4ccc(-c5ccccc5)nc4c3)c3c(N)nccn23)C1` (configuration not stated), for which the Potency was 10.5 µM (active) in [2]; 23.5 µM (active) in assay [3]; 0.0418 µM (active) in assay [4]; 19.3 µM (active) in assay [5]; 0.662 µM (active) in assay [14]; 0.935 µM (active) in [7]. The Potency in assay [15] is 2.09 µM (active); in [9], 0.418 µM (active); in [10], 17.2 µM (active); in assay [12], 0.544 µM (active); in assay [13], 0.59 µM (active).

Turning to `C=CC(=O)Nc1cccc(Oc2nc(Nc3ccc(N4CCN(C)CC4)cc3OC)ncc2Cl)c1`, the Potency in assay [1] is 0.0372 µM (active); in assay [5], 27.3 µM (active); in assay [14] it was 2.35 µM (active); in [6] it was 23.5 µM (active); in assay [7] it was 6.62 µM (active); in assay [15], 1.18 µM (active). Further, the Potency in assay [9] was 1.05 µM (active); in assay [10], 34.3 µM (active); in assay [11], 20.9 µM (active); in [12] it was 4.85 µM (active); in assay [13], 7.43 µM (active).

Consider `NCC(=O)Nc1ccc(-n2nc(C(F)(F)F)cc2-c2ccc3c(ccc4ccccc43)c2)cc1`, for which the Potency was 23.5 µM (active) in assay [1]; 23.5 µM (active) in [3]; 0.0372 µM (active) in assay [4]; 24.3 µM (active) in assay [5]; 0.833 µM (active) in [14]; 26.4 µM (active) in assay [7]. For the same molecule, the Potency is 18.7 µM (active) in assay [15]; 23.5 µM (active) in assay [9]; 24.3 µM (active) in [10]; 26.4 µM (active) in assay [11]; 30.6 µM (active) in assay [12]; 16.6 µM (active) in assay [13].

`COc1cccc(-c2ccc(NC(=O)C3=C(C(=O)O)CCC3)c(F)c2)c1`: the Potency is 11.8 µM (active) in [2]; 5.9 µM (active) in assay [3]; 1.32 µM (active) in [4]; 19.3 µM (active) in [5]; 3.72 µM (active) in [14]; 13.2 µM (active) in assay [7]. Besides, the Potency in [8] is 24.1 µM (active); in assay [15] it was 5.26 µM (active); in [9] it was 13.2 µM (active); in assay [10], 19.3 µM (active). In addition, the Potency result in assay [11] is “inactive”.

For the molecule `CC(C)=CCCC(C)=CCCC(C)=CCSc1ccccc1C(=O)O`, the Potency in assay [2] was 0.833 µM (active); in [3] it was 5.9 µM (active); in [4], 0.743 µM (active); in [5], 7.69 µM (active); in [14], 5.9 µM (active); in assay [7], 3.72 µM (active). For the same molecule, the Potency in assay [11] is 11.8 µM (active); in assay [12], 1.53 µM (active). Further, the Potency result in [15] is “inactive”.

`Fc1cc(-c2cccc3ncc(-c4cnn(C5CCNCC5)c4)nc23)cc(F)c1CN1CCOCC1`: the Potency in assay [2] is 16.6 µM (active); in [3], 18.7 µM (active); in assay [4], 14.8 µM (active); in assay [5] it was 24.3 µM (active); in [7] it was 29.6 µM (active); in assay [8], 24.1 µM (active). Moreover, the Potency was 18.7 µM (active) in [15]; 27.3 µM (active) in assay [10]; 20.9 µM (active) in assay [11]; 19.3 µM (active) in assay [12]; 18.7 µM (active) in assay [13]. In addition, the Potency result in assay [6] was “inactive”.

As for `CN1CCN(c2cc(C(=O)Nc3ccc4c(c3)-c3c(c(C(N)=O)nn3-c3ccc(F)cc3)CC4)c(Cl)cn2)CC1`, the Potency is 11.8 µM (active) in assay [1]; 2.35 µM (active) in assay [3]; 24.3 µM (active) in assay [5]; 23.5 µM (active) in assay [6]; 16.6 µM (active) in assay [7]; 7.64 µM (active) in assay [8]. In addition, the Potency in assay [15] is 1.18 µM (active); in assay [9] it was 16.6 µM (active); in assay [10], 30.6 µM (active); in assay [12] it was 24.3 µM (active); in assay [13], 16.6 µM (active).

On to `CC(=O)Nc1sc2c(c1-c1nc3ccccc3s1)CNC2`, for which the Potency is 18.7 µM (active) in assay [3]; 15.3 µM (active) in [5]; 2.35 µM (active) in [14]; 1.21 µM (active) in [8]; 5.26 µM (active) in assay [15]; 10.5 µM (active) in assay [9]. Besides, the Potency in [12] is 24.3 µM (active). For the same molecule, the Potency result in assay [6] was “inactive”.

For the origin of these results see PubChem BioAssay (NCATS).
